Experimental data taken from PubChem BioAssay AID504832 (National Center for Advancing Translational Sciences (NCATS), 2011).
Values joined by “and” are separate entries in the source; they are usually repeats but may differ in a detail not shown here. Identical values can stand only once. In all, about 310,000 compounds went through this assay and about 18,000 (5.8%) were called active. A call without a number means that no potency is given here. Another 22% or so got no clear call; they are omitted. This is one part of a sample in which actives are shown more often than they occur. The call rests on the fitted dose curve; in most records, active means well fitted inhibition curve with a large enough effect; inconclusive means small, poorly fitted or top-dose-only effect, or another doubt; inactive means no such curve, though single readings can be large or run the other way. A structure can be active in one record and inactive in another.

Test: Primary qHTS for delayed death inhibitors of the malarial parasite plastid, 48 hour incubation
Conditions: P. falciparum luciferase growth in erythrocytes; series mostly up to 28.7 µM
In short: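 A one-generation exposure of luciferase-tagged malaria parasites in RPMI 1640/Albumax erythrocyte culture, 37 C and 5% CO2. Inhibition is inferred from decreased luminescence after adding detection reagent.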
Potency means the concentration at half of the fitted maximal effect.

| Structure (SMILES) | Potency | activity change, negative = inhibition |
| --- | --- | --- |
| Cc1cc(C)n(-c2nc(C(F)(F)F)nc3ccccc23)n1 |  | 31.4% [at 5.75 µM] (inactive) |
| O=C(Nc1ccc2c(c1)CCC2)c1cccc(S(=O)(=O)Nc2ccccc2Cl)c1 | inactive |  |
| Cn1ncc(Br)c1C(=O)NC1CCCC1 | inactive |  |
| CCOC(=O)C1=C(O)/C(=C/c2cc(C)n(-c3ccccc3)c2C)N=C1C | 0.0657 µM (active) |  |
| COc1ccc(-n2c(C)cc(C(=O)COC(=O)c3cc(OC)c(OC)cc3NC(=O)c3cccs3)c2C)cc1 | 4.15 µM (active) |  |
| COC(c1ccccc1)(c1ccccc1)C(Oc1nc(C)cc(C)n1)C(=O)O (stereo unspecified) | inactive and 11.7 µM (active) |  |
| CCC1=C(OC(=O)N(CC)CC)N2C(=O)OC(=NCC3CC3)[C@]2(C)[C@H]2C1=CC[C@H]1C(=O)N(CC(=O)OC)C(=O)[C@H]12 | inactive |  |
| CC(=O)NS(=O)(=O)c1ccc2c(c1)Cc1cc(S(=O)(=O)NC(C)=O)ccc1-2 | inactive |  |
| COc1ccc(S(=O)(=O)NCc2cccnc2)cc1NC(=O)c1ccc(C)cc1 | inactive |  |
| COc1ccc(Nc2ncnc3sc(C)cc23)cc1 | inactive |  |
| CCC(=O)Nc1ccccc1C(=O)N1CCN(Cc2ccccc2)CC1 | inactive |  |
| COC(=O)c1cc(OC)ccc1-c1ccc(OC)cc1 | inactive |  |
| O=C(O)c1cccnc1Sc1ncnc2sc3c(c12)CCC3 | inactive |  |
| O=C(c1ccco1)N1CCN(C(=S)Nc2cc(F)cc(F)c2)CC1 | inactive |  |
| CCOC(=O)c1ccc(NC(=O)C2CC(=O)N(c3ccc4c(c3)OCCO4)C2)cc1 (stereo unspecified) | inactive |  |
| CN(C)c1nccc(NCc2ccccc2)c1C#N | inactive |  |
| CN(CC(=O)Nc1ccc(F)c(F)c1F)C(=O)Cn1cnc2c1c(=O)n(C)c(=O)n2C | inactive |  |
| CC(C)(CNCC(O)c1ccccc1)N1CCOCC1 (stereo unspecified) | inactive |  |
| CS(=O)(=O)N(Cc1ccc(Cl)cc1)c1ccc(C(=O)NCCSCc2ccco2)cc1 | inactive |  |
| COc1ccc(CC(=O)Nc2ccc3c(c2)CCC3)cc1S(=O)(=O)N1CCOCC1 | inactive |  |
| CCOC(=O)N1CCN(C(=O)COC(=O)c2cccc(S(C)(=O)=O)c2)CC1 | inactive |  |
| CS(=O)(=O)N1CCc2cc(C(=O)Nc3ccccc3Br)ccc21 | inactive |  |

| Structure (SMILES) | Potency | activity change, negative = inhibition |
| --- | --- | --- |
| CCN(CC(=O)Nc1ccc2c(c1)OCO2)S(=O)(=O)c1ccccc1 | inactive |  |
| N#Cc1ccc(C2N=C(c3ccccc3)NO2)cc1 (stereo unspecified) | inactive |  |
| CC(=O)Nc1ccc(S(=O)(=O)N2CCC(C(=O)NC3CC3)CC2)cc1 | inactive |  |
| CN(C)CCN(C(=O)C1=COCCO1)c1nc2ccc(Cl)cc2s1 | inactive |  |
| O=C(NCC1CCCO1)c1cc(-c2ccccc2)nc2ccccc12 (stereo unspecified) | inactive |  |
| O=c1c2ccccc2oc2nc(C3CCCCC3)n(Cc3ccco3)c(=O)c12 | 13.1 µM (active) |  |
| S=C(NCCCc1ccccc1)Nc1ccc(Br)cc1 | inactive |  |
| Cc1ccc(F)cc1S(=O)(=O)Nc1cccc(C(=O)N2CCCC(C(N)=O)C2)c1 (stereo unspecified) | inactive |  |
| COc1cccc(OC)c1C(=O)NC(=S)Nc1ccc(N2CCOCC2)c(Cl)c1 | 14.7 µM (active) |  |
| CN(C)CCCNC(=S)N1CCC(c2nc3ccccc3[nH]2)CC1 | inactive |  |
| C(=N\N1CCN(c2ccccn2)CC1)/C1=C(N2CCOCC2)C(=C/c2ccccc2)/CC1 | 10.4 µM (active) |  |
| O=C(Nc1ccccc1N1CCCCC1)c1cccc(F)c1 | inactive |  |
| Cc1ccc(-c2nn(-c3ccc(F)cc3)cc2C(=O)NCC(c2cccs2)N2CCOCC2)cc1 (stereo unspecified) | 10.4 µM (active) |  |
| COc1ccc(/C=N/NC(=O)c2ccccc2)cc1OS(=O)(=O)c1ccccc1 | 9.28 µM (active) |  |
| COc1ccccc1NC(=O)C1CCN(C(=O)c2ccc(C(C)(C)C)cc2)CC1 | inactive |  |
| Cc1ccc(Cn2c(=N)c(S(=O)(=O)c3ccc(C)cc3)cc3c(=O)n4ccccc4nc32)cc1 | inactive |  |
| O=C(CNC(=O)c1cccnc1)N/N=C/c1cccnc1 |  | 2.56% [at 0.00184 µM] (inactive) |
| COc1ccc(N=Nc2c(-c3ccc(OC)cc3)[nH]oc2=O)cc1 | inactive |  |
| Cc1c(C)c2c(OCC(=O)NCCCO)cc3c(c2oc1=O)CCC(C)(C)O3 | inactive |  |
| Oc1ccc2ccccc2c1N=Nc1nccs1 | 13.1 µM (active) |  |
| N#Cc1ccc(C2=CC(=O)C[C@H](c3ccc(Cl)cc3)C2)cc1 | inactive |  |
| CCOc1ccccc1NC(=O)CCc1nnc2ccc(NCc3ccco3)nn12 | inactive |  |

| Structure (SMILES) | Potency | activity change, negative = inhibition |
| --- | --- | --- |
| CN1CCN(C(=O)c2ccccc2NC(=O)COc2ccccc2Cl)CC1 | inactive |  |
| O=c1ccc2cc(S(=O)(=O)NCCCc3ccccc3)ccc2[nH]1 | inactive |  |
| O=C(CCC1CCCC1)N=C1SC2CS(=O)(=O)CC2N1Cc1ccccc1 (stereo unspecified) | inactive |  |
| Cc1cccc(-n2c(C)cc(/C=N/NC(N)=S)c2C)c1 | inactive |  |
| CCC(=O)Nc1ccc(-c2ccc(N3CCCCC3)nn2)cc1 | inactive |  |
| CC1CC(C)CN(C(=O)COC(=O)c2ccc3ncsc3c2)C1 (stereo unspecified) | inactive |  |
| CN(C)CCCn1c(SCc2ccc(Cl)cc2)nnc1-c1ccncc1 | inactive |  |
| CC(=O)c1ccc(Cc2ncc(C(F)(F)F)cc2Cl)s1 | 13.1 µM (active) |  |
| COc1ccc(/C=N\NC(=O)c2sc(N)nc2C)cc1OC | inactive |  |
| CCc1nc2nc(C)c(NS(=O)(=O)c3ccc4c(c3)CCCC4)c(=O)n2[nH]1 | inactive |  |
| CCN(CC)c1ccc2cc(C(N)=O)/c(=N\NC(=O)c3ccncc3)oc2c1 | inactive |  |
| COc1cc(C(c2c(NC(=O)c3ccco3)sc(C)c2C)N2CCOCC2)cc(OC)c1OC (stereo unspecified) | 10.4 µM (active) |  |
| COc1ccccc1C(=O)Nc1cccc(C(=O)N2CCOCC2)c1 | inactive |  |
| CC1=C(C(=O)NC2CC(C)(C)Cc3c2cnn3-c2ccc(C)cc2)OCCO1 (stereo unspecified) | inactive |  |
| Cc1cccc(-n2nc3c(c2NC(=O)c2cc4ccccc4o2)CS(=O)(=O)C3)c1 | inactive |  |
| Cc1cc(C)cc(NC(=S)NC2CC3CCCC(C2)N3Cc2cccs2)c1 (stereo unspecified) | 9.28 µM (active) |  |
| CCC(Cc1ccccc1)NS(=O)(=O)c1ccc2c(c1)NC(=O)CS2 (stereo unspecified) | inactive |  |
| CNC(=O)C1CC(=O)N(c2ccc(OCC(=O)Nc3ccccc3C)cc2)C1 (stereo unspecified) | inactive |  |
| COc1ccccc1N1CCN(C(=O)c2ccc(NC3=NC4CS(=O)(=O)CC4S3)cc2)CC1 (stereo unspecified) | inactive |  |
| O=S(=O)(c1ccc(F)cc1)N1CCN(Cc2ccccc2C(F)(F)F)CC1 | inactive |  |
| CCOC(=O)C1CCCN(CCSc2ccc(C)cc2)C1 (stereo unspecified) | inactive |  |
| CC(=O)c1ccc(NC(=O)C2CCCN2S(=O)(=O)c2cccs2)cc1 (stereo unspecified) | inactive |  |
